# SMN2 splice up: SMN2 splice variant enhancement; AID 1458; HEK293 SMN2-luciferase splicing reporter, luminescence, 30-36 h; Potency, µM (top dose mostly 46.1 µM), without a hit: top-dose activity change, positive = activation, usual class: activators; actives 2.8% (n = 210,000); also: % of control where 0% means no effect; nearly all actives have a fitted effect of over 55% in size
#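 HEK293 cells carry an SMN2 minigene-luciferase reporter in which exon 7 inclusion puts luciferase in frame. Cells were seeded at 2000 cells/well, attached for 10-12 hours, then exposed to compounds for 30-36 hours at 37C before ONE-Glo luminescence.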
# Rab9 prom act: Rab9 promoter activation. AID 485297. Potency, µM (series often up to 9.22 µM), for inactives: at the top dose activation, negative = inhibition, usual class: activators. Huh7 Rab9 promoter-luciferase reporter, luminescence, 24 h. actives 2.8% (n = 320,000); also: % of control where 0% means no effect; nearly all actives have a fitted effect of over 60% in size
#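 Stable Rab9-luc Huh7, 1500 cells/well, 2 h settle; cmpd in DMSO, 24 h, 37 °C/5% CO2; luciferase reagent 10 min RT; luminescence.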
# p53 reactivation: mutant p53 re-activation in reporter cells; H1299 p53-A138V BP100-luciferase reporter, luminescence, 24 h; actives 0.063% (n = 320,000); AID 504706; Potency, µM (doses to about 92.2 µM), without a hit: at the highest dose activity change, positive = activation, actives largely listed as activators; also: % of control where 0% means no effect; nearly all actives have a fitted effect of over 45% in size
#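 H1299 (p53-null), stable ts p53-A138V + BP100-Luc; 1000 cells/well, Opti-MEM/10% FBS; cpd 4 pt, 1:5; 24 h, 37 deg C, 5% CO2; detection reagent 10 min RT; luminescence.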
# ELG1 genotox: genotoxicity induction in ELG1-luciferase HEK293T cells. HEK293T ELG1-luciferase reporter, luminescence, 16 h. Potency, µM (series often up to 46 µM), for inactives: top-dose activity change, positive = activation, usual class: activators. actives 1.3% (n = 330,000). AID 504466; also: % of control where 0% means no effect; nearly all actives have a fitted effect of over 60% in size
#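 HEK293T cells expressing luciferase-tagged ELG1 were treated with compound or DMSO for 16 hr at 37°C. Luciferase activity was then read after 30 min with ONE-Glo at room temperature; rising signal flags genetic stress.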
# NPC1 prom act: activators of NPC1 promoter. Huh7 NPC1 promoter luciferase reporter, 24 h. Potency, µM (series often up to 9.22 µM), for the others: top-dose activation, usual class: activators. actives 2.4% (n = 320,000). AID 485313; also: % of control where 0% means no effect; nearly all actives have a fitted effect of over 60% in size
#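 Quantitative HTS used a cell-based reporter: Huh7 cells stably bearing the NPC1 promoter upstream of luciferase were treated with compounds for 24 h, and promoter activation was read as luminescence.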
# FLuc modulator: counter-screen for miR-21 project: firefly luciferase inhibitors or activators; P08659; purified FLuc, Km substrates, luminescence inhibition; Potency, µM (top dose mostly 57.5 µM), inactives show at the top dose activity change, negative = inhibition, most hits filed as inhibitors; AID 588342; actives 6.9% (n = 360,000);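 also: plate controls were vehicle for no effect and reference inhibitor for full effect; nearly all actives have a fitted effect of over 55% in size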
# Target sequence (P08659 whole entry, looked up): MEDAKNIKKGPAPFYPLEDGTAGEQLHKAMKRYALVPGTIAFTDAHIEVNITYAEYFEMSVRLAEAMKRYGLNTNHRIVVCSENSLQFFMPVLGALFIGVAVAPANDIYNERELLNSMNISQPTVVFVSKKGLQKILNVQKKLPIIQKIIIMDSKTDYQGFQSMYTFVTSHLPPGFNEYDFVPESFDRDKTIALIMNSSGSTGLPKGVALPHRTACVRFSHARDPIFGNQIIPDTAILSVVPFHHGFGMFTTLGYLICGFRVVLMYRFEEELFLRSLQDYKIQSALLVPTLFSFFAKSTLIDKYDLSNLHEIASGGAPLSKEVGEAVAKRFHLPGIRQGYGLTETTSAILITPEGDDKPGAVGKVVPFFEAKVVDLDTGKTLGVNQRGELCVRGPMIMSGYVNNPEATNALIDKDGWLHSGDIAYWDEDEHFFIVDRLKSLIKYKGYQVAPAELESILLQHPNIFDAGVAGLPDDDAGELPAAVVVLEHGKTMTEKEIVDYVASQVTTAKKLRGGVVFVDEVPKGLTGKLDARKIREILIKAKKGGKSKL
#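 Purified P. pyralis luciferase, 10 nM final, with Km-level 10 uM D-luciferin and 10 uM ATP in 50 mM Tris acetate pH 7.5, 10 mM Mg acetate, 0.01% Tween-20, 0.05% BSA; 6-point qHTS titration about 60 µM downward; luminescence read.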
# Numbers without * were called inactive; ? = inconclusive; . = no result shown; [ ] = another dose, or the depositor's remark. A selection: hits, their analogues and other compounds. The true share with any hit is near 7.3%. Calls follow the shape of the dose curve; as a rule, active = well fitted curve in the direction sought with a large enough effect; inconclusive = small, poorly fitted or top-dose-only effect, or another doubt; inactive = no such curve, though single readings can be large; an effect the other way counts as inactive or inconclusive. Potency is read from the fitted curve at half-maximal effect.
SMILES,SMN2 splice up,Rab9 prom act,p53 reactivation,ELG1 genotox,NPC1 prom act,FLuc modulator
Cc1ccc2nsnc2c1NS(=O)(=O)c1c(C)ccc2nsnc12,3.3%,-5.6%,6.2%,0.1%,2.4%,3.4%
CN(C)c1cccc(C(=O)N/N=C/c2ccsc2)c1,11.2µM*,3.55µM*,?,?,3.16µM*,3.01µM*
CCOc1cccc(C(=O)N(Cc2ccc(F)cc2)Cc2ccco2)c1,-12.1%,.,.,.,.,-16.7%
N#CCCN(C(=O)COC(=O)CNC(=O)c1ccc(-c2ccccc2)cc1)c1ccc(F)cc1,.,2.9%,-7.5%,1.7%,-6.6%,23.9µM*
COc1ccc2nc3ccccc3nc2c1,11.2µM*,2.82µM*,12.2%,11.2%,3.98µM*,16.9µM*
O=C(O)c1ccc2c(c1)OCO2,-21.2%,.,.,.,.,.
O=C(Nc1cnc2ccccn2c1=O)c1ccc(F)cc1,11.2µM*,3.16µM*,?,18.8%,2.51µM*,16.9µM*
CCN(CC(=O)Nc1ccc2c(c1)OCCO2)C(=O)/C=C/c1ccc(OC)cc1OC,.,18.3%,-7.7%,?,13.5%,15.1µM*
CC(C)Oc1cccc(C(=O)Nc2ccccc2N2CCOCC2)c1,-3.8%,8.4%,-1.0%,-4.1%,-2.2%,?
COc1cccc(/C=C/c2nc(C#N)c(N3CCC(C(N)=O)CC3)o2)c1,13.5%,.,.,.,.,0.0%
CC(C)CCC[C@@H](C)[C@@H]1CC[C@@H]2[C@H]3CC[C@H]4C[C@@H](N)CC[C@@]4(C)[C@@H]3CC[C@]21C,-5.6%[9.22 µM],.,.,.,.,.
Cc1c(NC(=O)Nc2ccccc2C(F)(F)F)sc2nc3n(c(=O)c12)CCC(C)CC3 (stereo unspecified),-7.2%,.,.,.,.,4.9%
COc1ccc(C(=O)NC(C)c2ccccc2)cc1Br (stereo unspecified),-5.8%,-0.3%,-3.4%,-3.6%,0.0%,-3.2%
O=c1/c(=C/c2ccccn2)sc2nc3ccccc3n12,12.6µM*,?,?,0.82µM*,?,0.135µM*
O=C(NCCO)c1ccc2c3n(nc2c1)-c1ccc(Cl)cc1CO3,.,3.55µM*,17.0%,?,2µM*,6.01µM*
COc1ccc(Oc2ccc(N/C=C3/CCCC3=O)cc2)cc1,-9.8%[1.84 µM],13.2%,0.3%,1.4%,-2.0%,0.3%
CC(C)OC(=O)CSc1nnnn1-c1ccc2c(c1)OCCO2,-1.4%,?,?,2.0%,22.5%,16.9µM*
CN(/N=C/c1ccncc1)C1=NCCN1,.,8.3%,-0.3%,-0.2%,-3.2%,-1.9%
O=S(=O)(c1ccc(=S)[nH]c1)N1CCN(Cc2ccccc2)CC1,.,.,-3.7%,8.1%,.,.
CCn1c(SCC(=O)c2ccc(O)c(O)c2)nnc1-c1ccccc1,?,-7.9%,?,20.6µM*,-1.8%,?
Cn1c(NCc2ccccc2O)nc2ccccc21,?,2.82µM*,?,?,3.98µM*,21.3µM*
O=C(NNS(=O)(=O)c1cccc(Cl)c1)c1cc(-c2ccc(F)cc2)nc2ccccc12,0.1%,-5.5%,-2.1%,-3.0%,-2.2%,19µM*
CCCN1CNC(=S)N(CC2CCCO2)C1 (stereo unspecified),7.0%,-3.4%,-8.5%,0.8%,0.8%,1.8%
COc1cccc(NC(=O)Nc2cc(NC(=O)Nc3cccc(OC)c3)c(C)nc2C)c1,15.9%,1.4%,-1.6%,0.9%,5.2%,0.7%
CCCN(C(=O)Cn1c(=O)oc2cc(Cl)ccc21)c1ccc(C(C)C)cc1,6.1%,.,.,.,.,-2.1%
SMILES,SMN2 splice up,Rab9 prom act,p53 reactivation,ELG1 genotox,NPC1 prom act,FLuc modulator
N#Cc1ccccc1OCc1nnc(-c2ccccc2Br)o1,.,1.41µM*,?,?,2µM*,5.36µM*
OCCN(CO)CO,-1.9%[9.22 µM],.,.,.,.,.
O=C(Nc1ccccc1)N1CCCC(CNS(=O)(=O)Cc2ccccc2)C1 (stereo unspecified),.,-1.7%,4.3%,1.8%,0.0%,-17.7%
O=C(NC1=NCCS1)c1ccc(OCC2CCCO2)cc1 (stereo unspecified),10µM*,0.355µM*,?,?,0.398µM*,?
Cc1ccnc(SCC(=O)c2cccs2)n1,?,3.16µM*,14.3%,?,3.55µM*,?
CC1CCc2sc(C(=O)NNS(=O)(=O)c3ccc(F)c(F)c3F)cc2C1 (stereo unspecified),.,0.0%,-5.5%,6.0%,-0.2%,10.7µM*
COc1cccc(Nc2ccc(Nc3cccc(OC)c3)nn2)c1,4.1%,-7.2%,6.0%,-1.0%,-1.8%,19µM*
O=C(O)Cc1ccc(C(=O)c2ccccc2)s1,-14.1%,-0.7%,4.8%,0.0%,-2.1%,-19.1%
O=C(N/N=C/C(Br)=C/c1ccccc1)C1CC1,.,2.82µM*,?,10.3%,29.4%,?
COc1ccc2oc(C(=O)N3CCCc4ccccc43)c(C)c2c1,.,?,25.3%,16.0%,?,19µM*
Cn1cnc2cc(NC(=O)c3cccs3)ccc21,.,2.82µM*,5.0%,?,?,16.9µM*
O=C(COC(=O)c1cccnc1)c1ccc(Cl)cc1,-20.2%,-2.0%,12.3%,-4.6%,-5.0%,10.7µM*
O=C(NCc1ccccc1)c1nc2ccccc2s1,-12.2%,3.5%,17.1%,4.7%,-1.9%,?
Cc1ccc(NC(=O)c2ccccc2OCC(=O)c2ccccc2)cc1,23.7%,-0.4%,-1.2%,13.0%,-0.2%,13.5µM*
CCOC(=O)c1ccc(NC(=O)c2noc3c2CCCC3)cc1,.,.,.,.,.,8.49µM*
Cc1nc2ccccn2c1-c1csc(Nc2cccc(O)c2)n1,.,-1.0%,5.9%,2.1%,0.9%,-7.0%
CCN(C(=O)COC(=O)c1ccccc1O)c1nc2ccccc2s1,.,.,2.2%,-4.6%,.,.
Cc1cccc(NC(=S)NC(=O)/C=C/c2ccccc2)n1,12.4%,2.51µM*,23.1%,5.2%,?,-1.8%
C(=N\Nc1nc2ccccc2s1)/c1cccs1,7.08µM*,1.26µM*,?,?,?,0.849µM*
COC(=O)c1cc(C)nc2c1c(=O)nc(SCc1cccc(C(F)(F)F)c1)n2C1CC1,.,.,.,.,.,-11.9%
CCc1ccccc1NC(=O)c1nnn(Cc2ccc(Cl)cc2)c1N,-16.2%,.,.,.,.,4.1%
Cc1cccc(OCC2=NS(=O)(=O)c3ccccc3N2)c1,15.8%,26.8%,19.9%,15.0%,28.0%,19µM*
CCc1ccc(CNC(=O)CN2C(=O)c3cccnc3Oc3ccc(C)cc32)cc1,.,.,.,.,.,-10.9%
CC(Sc1nccn1C)C(=O)Nc1ccccc1C#N (stereo unspecified),-8.1%,.,.,.,.,-3.2%
CS(=O)(=O)c1ccc(C(=O)Nc2cccc(-c3nc4ccccc4[nH]3)c2)cc1,.,0.8%,9.8%,-3.5%,-7.8%,23.9µM*
COc1ccc(-n2c(C)cc(C(=O)CN3C(=O)NC4(CCCc5sccc54)C3=O)c2C)cc1 (stereo unspecified),-33.0%,0.4%,1.5%,-2.4%,-1.7%,1.4%
